Source: PubChem BioAssay
Activity calls are given as the source filed them.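 Rule for the calls, unless noted: active = fluorescence slope after compound addition differing from the mean of all screened samples at 99.7% confidence, in either direction; inactive = the rest.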 Where a SMILES comes first, the peptide text is derived from it. The star is where a group is joined. Boc = CC(C)(C)OC(=O)*

Tests used:
[1] = inhibitors of TNFa-induced NFkB p65 translocation, primary screen, imaging, HUVEC, MLSMR starter and 10KST1 sets (AID 438;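 active = inhibition above 20% together with a positive visual image hit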;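 note: compound added about 3h40 before a 20 min TNFalpha stimulation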;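 for inhibition: signal is the nuclear over cytoplasmic p65 intensity ratio per well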); settings: HUVEC TNFa-induced p65 nuclear translocation; cell count: measured here: nuclei count (cytotoxicity indicator), at 2.08 µM; inhibition: at 2 µM, stronger effect = higher value, 0% TNFa-plus-vehicle, 100% no-TNFa wells
[2] = reduction of polyQ htt aggregates in cells – imaging, exon1htt(103Q)mCFP cells, high-content imaging, primary screen (AID 483;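 active = visual image review flags a hit and inhibition of aggregation exceeds 20%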;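 note: compound exposure lasted 3 days before fixation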;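 for nuclei count: percent of the per-plate median nuclei count of sample wells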); settings: exon1htt(103Q)mCFP cell line, aggregate imaging, at 2 µM; inhibition of aggregation: stronger effect = higher value; nuclei count: measured here: cell count, toxicity
[3] = endothelial E-selectin expression blockers – imaging, HUVEC, immunofluorescence, MLSMR starter and 10KST1 sets, primary screen (AID 487;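 active = visually confirmed hit in the image check and inhibition above 20%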;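 for inhibition: signal is fraction of cell area covered by stained E-selectin grains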;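 for nuclei count: 100% = median nuclei count of all wells on the same plate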); settings: HUVEC TNFalpha-induced E-selectin immunofluorescence imaging, at 2 µM; inhibition: stronger effect = higher value; nuclei count: measured here: cell number, toxicity
[4] = target: Voltage-gated potassium channel subunit beta-2 (Rattus norvegicus) (UniProt P62483); assay: inhibitors of rat Kvbeta2 reductase activity – biochemical, NADPH fluorescence, primary screen (AID 622;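 active = fluorescence slope higher than the sample average by over 3 SD, cut at about -0.22 in these data, passing the limit was not always enough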;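 note: slope of raw intensity against log time taken from 70 to 1610 s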); settings: recombinant KvBeta, 4-cyanobenzaldehyde reduction, at 10 µM, stronger effect = higher value
[5] = target: Voltage-gated potassium channel subunit beta-2 (Rattus norvegicus) (UniProt P62483); assay: enhancers of rat Kvbeta2 NADPH turnover – biochemical, NADPH fluorescence, primary screen (AID 623;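 active = NADPH fluorescence slope more negative than the mean of all samples by about 3 SD, 99.7% confidence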;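 note: fluorescence intensity change per second fitted from 20 to 320 s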); settings: Recombinant KvBeta, NADPH fluorescence decrease slope, 10 min; at 10 µM; stronger effect = lower value
[6] = target: Alpha-2C adrenergic receptor (Homo sapiens) (UniProt P18825); assay: compounds altering alpha2C-coupled GIRK flux – cell-based, HEK293 alpha2C/GIRK1/2, thallium flux, primary screen (AID 624); settings: thallium flux BTC fluorescence, at 10 µM, actives lie on both sides;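 note: slope of fluorescence ratio to pre-addition baseline per second over 15 to 24 s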
[7] = blockers of RIG-like receptor reporter activation – cell-based, Sendai virus stimulus, luciferase, 10K MLSCN set, TLR/RLR signaling modifier project, primary screen (AID 602276;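 active = inhibition at or above 50% at 10 µM; inactive = inhibition below 50%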;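 note: firefly luciferase from ISG56 promoter only with Renilla not read in this screen; 0% = Sendai virus plus DMSO and 100% = medium plus DMSO without virus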); settings: HEK293 RL24 IRF3 luciferase reporter, at 10 µM, stronger effect = higher value
[8] = TLR3 IRF3 reporter activation blockers – cell-based, poly I:C stimulus, luciferase, 10K MLSCN set, primary screen (AID 602277;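 active = inhibition of the reporter signal at or above 50%; inactive = inhibition below 50%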); settings: HEK293-TLR3 RL24 IRF3 luciferase reporter, at 10 µM, stronger effect = higher value

Voltage-gated potassium channel subunit beta-2 (Rattus norvegicus), sequence (P62483 whole entry, looked up): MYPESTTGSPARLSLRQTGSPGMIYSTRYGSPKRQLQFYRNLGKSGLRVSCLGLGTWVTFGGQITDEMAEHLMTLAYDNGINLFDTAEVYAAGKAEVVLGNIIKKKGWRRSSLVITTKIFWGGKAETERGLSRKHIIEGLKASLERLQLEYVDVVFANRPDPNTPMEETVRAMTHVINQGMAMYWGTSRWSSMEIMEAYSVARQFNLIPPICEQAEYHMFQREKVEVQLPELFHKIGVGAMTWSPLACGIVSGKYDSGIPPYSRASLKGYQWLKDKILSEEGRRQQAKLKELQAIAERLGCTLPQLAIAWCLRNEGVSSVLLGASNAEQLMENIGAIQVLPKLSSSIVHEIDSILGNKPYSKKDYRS
Alpha-2C adrenergic receptor (Homo sapiens), sequence (P18825 whole entry, looked up): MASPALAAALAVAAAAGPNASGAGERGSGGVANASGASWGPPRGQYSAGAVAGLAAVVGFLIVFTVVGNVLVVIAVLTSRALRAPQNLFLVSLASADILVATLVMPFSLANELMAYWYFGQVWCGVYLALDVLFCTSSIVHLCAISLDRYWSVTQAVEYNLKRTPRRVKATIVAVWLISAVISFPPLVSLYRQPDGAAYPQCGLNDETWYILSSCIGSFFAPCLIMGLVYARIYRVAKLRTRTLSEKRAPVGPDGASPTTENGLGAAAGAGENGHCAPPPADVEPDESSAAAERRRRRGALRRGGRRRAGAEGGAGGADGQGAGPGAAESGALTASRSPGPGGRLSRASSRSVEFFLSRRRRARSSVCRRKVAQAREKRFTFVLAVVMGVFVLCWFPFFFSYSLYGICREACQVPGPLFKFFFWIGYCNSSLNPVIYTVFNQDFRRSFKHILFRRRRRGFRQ

C=CCOc1ccc(/C=N/n2cncn2)cc1OC
cell count [1]: 517
inhibition [1]: -8.8% (inactive)
inhibition of aggregation [2]: 23.9% (inactive)
nuclei count [2]: 76.3%
inhibition [3]: -39.8% (inactive)
nuclei count [3]: 81.6%
fluorescence slope [4]: -0.58 (inactive)
NADPH fluorescence slope [5]: 2.1e-05 (inactive)
slope [6]: 0.00496 (inactive)
inhibition [7]: -10.2% (inactive)
inhibition [8]: 5.53% (inactive)

CCCc1cc(-n2ccnc2)n2c(nc3ccccc32)c1C#N
cell count [1]: 571
inhibition [1]: 8.7% (inactive)
inhibition of aggregation [2]: -11.1% (inactive)
nuclei count [2]: 98.8%
inhibition [3]: 30.6% (inactive)
nuclei count [3]: 99.8%
fluorescence slope [4]: -0.51 (inactive)
NADPH fluorescence slope [5]: 1.6e-06 (inactive)
slope [6]: 0.00652 (inactive)
inhibition [7]: 16.6% (inactive)
inhibition [8]: 47.3% (inactive)

CCCCSCCCNC(=O)CS(=O)Cc1nc(-c2cccc(C)c2)oc1C (centres undefined)
cell count [1]: 527
inhibition [1]: -9.6% (inactive)
inhibition of aggregation [2]: -1.1% (inactive)
nuclei count [2]: 107%
inhibition [3]: -27.5% (inactive)
nuclei count [3]: 113%
fluorescence slope [4]: -0.308 (inactive)
NADPH fluorescence slope [5]: 1.3e-05 (inactive)
slope [6]: -0.000762 (active)
inhibition [7]: 10.8% (inactive)
inhibition [8]: 10.7% (inactive)

O=S(=O)(Nc1nc2ccccc2nc1NCc1ccco1)c1ccc(Cl)cc1
cell count [1]: 481
inhibition [1]: 0.9% (inactive)
inhibition of aggregation [2]: 4.8% (inactive)
nuclei count [2]: 101%
inhibition [3]: 8.2% (inactive)
nuclei count [3]: 129%
fluorescence slope [4]: -0.448 (inactive)
NADPH fluorescence slope [5]: -6.1e-05 (inactive)
slope [6]: 0.00347 (inactive)
inhibition [7]: 19.4% (inactive)
inhibition [8]: 18.7% (inactive)

Cc1c(C(=O)OCC(C)(C)CN(C)C)oc2ccccc12
cell count [1]: 428
inhibition [1]: -3.3% (inactive)
inhibition of aggregation [2]: -15.2% (inactive)
nuclei count [2]: 107%
inhibition [3]: -39.5% (inactive)
nuclei count [3]: 118%
fluorescence slope [4]: -0.328 (inactive)
NADPH fluorescence slope [5]: 2.8e-05 (inactive)
slope [6]: 0.00529 (inactive)
inhibition [7]: -31.4% (inactive)
inhibition [8]: -27.6% (inactive)

CCCOC(=O)CSc1nc(N)c(C#N)c(CC)c1C#N
cell count [1]: 377
inhibition [1]: 3.3% (inactive)
inhibition of aggregation [2]: 18% (inactive)
nuclei count [2]: 97.7%
inhibition [3]: -97.1% (inactive)
nuclei count [3]: 113%
fluorescence slope [4]: -0.532 (inactive)
NADPH fluorescence slope [5]: -2.3e-05 (inactive)
slope [6]: 0.00456 (inactive)
inhibition [7]: -7.11% (inactive)
inhibition [8]: -13.9% (inactive)

CCOc1ccccc1N1Cc2cc(C)c(C)cc2C1
cell count [1]: 576
inhibition [1]: 2.9% (inactive)
inhibition of aggregation [2]: 22.5% (inactive)
nuclei count [2]: 110%
inhibition [3]: -9% (inactive)
nuclei count [3]: 118%
fluorescence slope [4]: -0.543 (inactive)
NADPH fluorescence slope [5]: 1.2e-05 (inactive)
slope [6]: 0.00798 (inactive)
inhibition [7]: -0.273% (inactive)
inhibition [8]: -2.86% (inactive)

CC(C)(C)OC(=O)N1CCCC1C(=O)NC(Cc1ccccc1)C(=O)O (stereo not drawn) (Boc-Pro-Phe-OH; configuration not given here)
cell count [1]: 431
inhibition [1]: 1% (inactive)
inhibition of aggregation [2]: 4.3% (inactive)
nuclei count [2]: 99.5%
inhibition [3]: 21.6% (inactive)
nuclei count [3]: 101%
fluorescence slope [4]: -0.607 (inactive)
NADPH fluorescence slope [5]: 1.1e-05 (inactive)
slope [6]: 0.00669 (inactive)
inhibition [7]: 12.2% (inactive)
inhibition [8]: 17.2% (inactive)

CC1=C(C(=O)OCC(C)C)C(c2cc3c(cc2Br)OCO3)NC(=O)N1C (centres undefined)
cell count [1]: 425
inhibition [1]: -3.6% (inactive)
inhibition of aggregation [2]: -13.3% (inactive)
nuclei count [2]: 98.5%
inhibition [3]: -103% (inactive)
nuclei count [3]: 118%
fluorescence slope [4]: -0.44 (inactive)
NADPH fluorescence slope [5]: -3.6e-05 (inactive)
slope [6]: 0.00323 (inactive)
inhibition [7]: 11.4% (inactive)
inhibition [8]: 34.6% (inactive)

CCCCOCCCNC(=O)c1ccc(NC(C)=O)cc1
cell count [1]: 416
inhibition [1]: -1.6% (inactive)
inhibition of aggregation [2]: 1.3% (inactive)
nuclei count [2]: 99.3%
inhibition [3]: 8.8% (inactive)
nuclei count [3]: 115%
fluorescence slope [4]: -0.45 (inactive)
NADPH fluorescence slope [5]: 7.9e-06 (inactive)
slope [6]: 0.00392 (inactive)
inhibition [7]: -11% (inactive)
inhibition [8]: 3.52% (inactive)

CCC(C(=O)O)n1c(C(F)(F)F)nc2ccccc21 (centres undefined)
cell count [1]: 717
inhibition [1]: -29.6% (inactive)
inhibition of aggregation [2]: 4.1% (inactive)
nuclei count [2]: 103%
inhibition [3]: -6.3% (inactive)
nuclei count [3]: 108%
fluorescence slope [4]: -0.558 (inactive)
NADPH fluorescence slope [5]: -2.1e-05 (inactive)
slope [6]: 0.00512 (inactive)
inhibition [7]: 7.44% (inactive)
inhibition [8]: 14.4% (inactive)

CCNC(=O)C1CC(=O)N(Cc2ccc3c(c2)OCO3)C(=Nc2ccc(F)cc2)S1 (centres undefined)
cell count [1]: 705
inhibition [1]: -0.8% (inactive)
inhibition of aggregation [2]: -38.8% (inactive)
nuclei count [2]: 109%
inhibition [3]: -83.7% (inactive)
nuclei count [3]: 98%
fluorescence slope [4]: -0.471 (inactive)
NADPH fluorescence slope [5]: -0.000221 (inactive)
slope [6]: 0.00631 (inactive)
inhibition [7]: -2.28% (inactive)
inhibition [8]: 16% (inactive)

CCSc1nncn1/N=C/c1ccc(OC)c(OC)c1
cell count [1]: 403
inhibition [1]: -9.6% (inactive)
inhibition of aggregation [2]: 32.4% (inactive)
nuclei count [2]: 89.8%
inhibition [3]: 39.9% (inactive)
nuclei count [3]: 82.5%
fluorescence slope [4]: -0.319 (inactive)
NADPH fluorescence slope [5]: 2e-05 (inactive)
slope [6]: 0.00581 (inactive)
inhibition [7]: -8.45% (inactive)
inhibition [8]: -5.17% (inactive)

CCOC(=O)C1CCN(c2c(N3CCCCCC3)c(=O)c2=O)CC1
cell count [1]: 897
inhibition [1]: -0.9% (inactive)
inhibition of aggregation [2]: -6.8% (inactive)
nuclei count [2]: 98.7%
inhibition [3]: -84.4% (inactive)
nuclei count [3]: 112%
fluorescence slope [4]: -0.581 (inactive)
NADPH fluorescence slope [5]: -4.7e-05 (inactive)
slope [6]: 0.0057 (inactive)
inhibition [7]: 8.92% (inactive)
inhibition [8]: 28.8% (inactive)
